Screening data: PubChem, several laboratories
EWS-Fli inh: inhibitors of EWS/Fli oncoprotein transcriptional activity; 0.67% of 350,000 active; A673 NR0B1-luciferase reporter, viability-normalised; AID 651661; inhibition, % at 12.6 µM;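 active = mean inhibition of at least 50% after viability correction, with every replicate also passing that limit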;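 also: firefly luciferase signal divided by Alamar Blue viability fluorescence both relative to DMSO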
LGR2 antag: blocks bursicon-induced cAMP signaling via Drosophila LGR2. inhibition, % at 9.99 µM. 0.35% of 380,000 active. HEK293 LGR2, CRE-luciferase, bursicon-stimulated, 4 h;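 active = drop in luminescence signal, shown as inhibition above about 50% in the replicate tests, limit read from the data, passing the limit was not always enough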;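 also: agonist challenge used bursicon conditioned medium at about half maximal strength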
EBV LMP1 NFkB: inhibitors of Epstein-Barr LMP1-induced NF-kappaB reporter; 0.69% of 350,000 active; LMP1-induced NF-kappaB luciferase reporter cells, luminescence; AID 504558; inhibition, % at 12.5 µM; in the data active = inhibition above about 41%
PAX8 inh HTS: PAX8 transcriptional activity inhibition; 1.2% of 360,000 active; AID 652154; RMG-I TPO-luciferase reporter, SteadyGlo, 24 h; inhibition, % at 12.6 µM;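 active = mean replicate inhibition at least 60% with every replicate also reaching 60%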;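 also: luciferase light reporting Pax8 driven TPO promoter activity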
TWEAK Fn14 block: blocks TWEAK-Fn14 interaction in a reporter cell assay | inhibition, % at 10 µM | AID 1159606 | 2% of 360,000 active | TWEAK-stimulated Fn14 reporter cells, luciferase luminescence, 8 h; in the data active = inhibition above about 50%
TROY NFkB inh: TROY signaling inhibition | Q293 LMP1-TROYcd NF-kB luciferase reporter, 4 h | inhibition, % at 10 µM | 0.98% of 360,000 active | AID 1347056;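 active = compounds whose plate-normalised and pattern-corrected inhibition of the luciferase reporter signal at the single screening dose is 50% or more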
Of the large screens only hits and unclear results are named; the others gave an inactive call. This is a sample that favours compounds with a hit; in the whole collection about 3.2% have one here.

O=C(NCCCl)NNc1c(Cl)cc(Cl)cc1Cl	TWEAK Fn14 block 51.1, TROY NFkB inh 71.7
C[C@@H]1CN([C@H](C)CO)S(=O)(=O)c2ccc(C#Cc3ccc(F)cc3)cc2O[C@@H]1CN(C)C(=O)c1ccccn1	none (no result: EBV LMP1 NFkB, PAX8 inh HTS, TWEAK Fn14 block, TROY NFkB inh)
Cn1c(=O)[nH]c(=O)c2c1nc(CN1CCOCC1)n2CCCc1ccccc1	EBV LMP1 NFkB 84.6
Cc1c(-c2ccccc2)oc2c(C(=O)N3CCN(c4ccccc4F)CC3)cccc2c1=O	TWEAK Fn14 block 54.1 (no result: EWS-Fli inh, PAX8 inh HTS)
CC[C@H](C)[C@@H]1NC(=O)[C@@H](CC(C)C)NC(=O)[C@H](C(C)C)NC(=O)[C@H]2CSSC[C@H](NC1=O)C(=O)N2	EWS-Fli inh 68, LGR2 antag 72, PAX8 inh HTS 116, TWEAK Fn14 block 107, TROY NFkB inh 86 (no result: EBV LMP1 NFkB)
COc1ccccc1C(=O)NCc1ccc(-c2nc3ccccc3s2)cc1	TWEAK Fn14 block 76
COc1ccc(NC(=O)N2CC[C@@H]3[C@H]2c2cc(-c4ccc(F)cc4)ccc2N(C)[C@H]3CO)cc1	PAX8 inh HTS 71.0 (no result: EBV LMP1 NFkB, TWEAK Fn14 block, TROY NFkB inh)
C[C@@H]1CCCCO[C@H](CN(C)S(=O)(=O)c2cccs2)[C@H](C)CN([C@@H](C)CO)C(=O)c2cc(NC(=O)CCC(F)(F)F)ccc2O1	PAX8 inh HTS 110 (no result: EBV LMP1 NFkB, TWEAK Fn14 block, TROY NFkB inh)
C[C@@H]1CN([C@H](C)CO)C(=O)Cc2cc(NS(=O)(=O)c3ccc(F)cc3)ccc2O[C@H]1CN(C)Cc1ccc(Cl)c(Cl)c1	none (no result: EBV LMP1 NFkB, TWEAK Fn14 block, TROY NFkB inh)
O=C(N/N=C/c1ccc2cccc(OCc3ccccc3)c2n1)c1ccc(Br)cc1	TWEAK Fn14 block 66.2 (no result: EWS-Fli inh, LGR2 antag)
Cc1cc(=O)oc2cc(Oc3ncccc3[N+](=O)[O-])ccc12	none
C/C(=N\NC(=O)c1ccccc1O)c1cccs1	LGR2 antag 51.6, TWEAK Fn14 block 73.3
N/C(=N\OC(=O)c1cccc(F)c1)c1ccccc1	none (no result: EWS-Fli inh, PAX8 inh HTS)
Cc1ccccc1C(=O)NNC(=O)c1cc(N)cc([N+](=O)[O-])c1	TROY NFkB inh 57.3 (no result: EWS-Fli inh)
CC(C)C[C@H](NC(=O)c1[nH]cnc1C(=O)N[C@H](C)c1ccccc1)C(=O)OC(C)(C)C	none
COC(=O)C[C@H]1CC[C@@H]2[C@@H](COc3ccc(NC(=O)Nc4cccc(Cl)c4)cc3C(=O)N2C)O1	none (no result: EBV LMP1 NFkB, TWEAK Fn14 block, TROY NFkB inh)
COc1ccc(NC(=O)Nc2ccc3c(c2)OC[C@H](C)NC[C@H](C)[C@@H](OC)CN(C)C3=O)cc1	none (no result: EBV LMP1 NFkB, PAX8 inh HTS, TWEAK Fn14 block, TROY NFkB inh)
Cc1ccc(Nc2nc(-c3c(C)nc4ncccn34)cs2)cc1	none (no result: EWS-Fli inh, LGR2 antag, PAX8 inh HTS)
CCc1ccc(/C(C)=N/NC(=O)CNC(=O)/C=C/c2ccco2)cc1	TWEAK Fn14 block 66 (no result: EWS-Fli inh, LGR2 antag, PAX8 inh HTS)
CC1CC(Nc2ccccc2)c2ccccc2N1C(=O)c1ccccc1F (configuration not stated)	EWS-Fli inh 63
CCCNC(=O)Nc1ccc2c(c1)C(=O)N(C)C[C@@H](OC)[C@H](C)CN(C(=O)C1CC1)[C@H](C)CO2	none (no result: EBV LMP1 NFkB, TWEAK Fn14 block, TROY NFkB inh)
COc1cccc(S(=O)(=O)N[C@@H]2CC[C@@H](CCNC(=O)Cc3ccncc3)O[C@@H]2CO)c1	none (no result: EBV LMP1 NFkB, TWEAK Fn14 block, TROY NFkB inh)
CN1CCN(/N=C/c2ccc(N(C)c3ccccc3)cc2)CC1	none
Cc1ccc2nc(Cl)c3nnnn3c2c1	TROY NFkB inh 84 (no result: EWS-Fli inh, LGR2 antag, PAX8 inh HTS)
Fc1cccc(-c2ccc(C3[C@H]4CNC[C@@H]3N4CC3CCOCC3)cc2)c1 (some centres not stated)	none (no result: EWS-Fli inh, EBV LMP1 NFkB, PAX8 inh HTS, TWEAK Fn14 block, TROY NFkB inh)
Cc1nc(CN(C)c2ncnc3ccc(-c4ccc5c(c4)OCO5)cc23)cs1	PAX8 inh HTS 66 (no result: EBV LMP1 NFkB)
COCC#Cc1cnc2c(c1)C(=O)N([C@@H](C)CO)C[C@@H](C)[C@H](CN(C)C)O2	none (no result: EBV LMP1 NFkB, PAX8 inh HTS, TWEAK Fn14 block, TROY NFkB inh)
C[C@@H]1CN([C@H](C)CO)C(=O)Cc2cc(NS(=O)(=O)c3cccs3)ccc2O[C@H]1CN(C)Cc1ccncc1	none (no result: EBV LMP1 NFkB, TWEAK Fn14 block, TROY NFkB inh)
O=C(CCl)N(c1ccccc1)c1c[nH]c2ccccc12	EBV LMP1 NFkB inconclusive, TWEAK Fn14 block 69 (no result: EWS-Fli inh, LGR2 antag, PAX8 inh HTS)
Cc1cc(C(=O)CN2CCC(C)CC2)c(C)n1-c1ccccc1F	TWEAK Fn14 block 81.8, TROY NFkB inh 79.6 (no result: LGR2 antag)
CC(C)CC(=O)/C(=C\c1ccc(Cl)cc1Cl)n1cncn1	TWEAK Fn14 block 106, TROY NFkB inh 74 (no result: EWS-Fli inh, LGR2 antag, PAX8 inh HTS)
Cc1cc(C)c(OCCn2ccnc2)c(C)c1	EBV LMP1 NFkB 73 (no result: LGR2 antag)
COc1cc(/C=C/C(=O)OCC(=O)NNC(=O)c2cc(Cl)ccc2OC)ccc1O	none
C/C=C/c1ccc([C@H]2[C@@H](CNC(=O)c3ccncc3)N(C(C)=O)[C@H]2CO)cc1	none (no result: EBV LMP1 NFkB, TWEAK Fn14 block, TROY NFkB inh)
COc1ccc(-n2c(C)cc(C(=O)COc3ccc(C)nc3[N+](=O)[O-])c2C)cc1	TROY NFkB inh 57.9 (no result: EWS-Fli inh)
O=C(O)c1[nH]c2ccccc2c1C(c1cc(Br)ccc1O)c1c(C(=O)O)[nH]c2ccccc12	none
COCC(=O)N1[C@@H]2c3cccc(=O)n3C[C@@H]2[C@@H](CO)[C@@H]1C(=O)NCc1ccccc1Cl	none (no result: EWS-Fli inh, EBV LMP1 NFkB, TWEAK Fn14 block, TROY NFkB inh)
C[C@H](CO)N1C[C@H](C)[C@H](CN(C)CC2CCCCC2)Oc2ccc(NS(=O)(=O)c3ccc(Cl)cc3)cc2CC1=O	PAX8 inh HTS 106.3 (no result: EBV LMP1 NFkB, TWEAK Fn14 block, TROY NFkB inh)
